From paper PMC12670160, “A drug-repurposing screen of FDA- and EMA-approved drugs identifies two NF-κB inhibitors active against eumycetoma” (Journal of Antimicrobial Chemotherapy, 2025)
Counter-ions that a name gives are not always drawn. Like-named read-outs stand apart in the source and are kept apart here. Among all 5,300 compounds or so, about 130 (2.5%) showed an effect of 50% or more. The entries come from a sample that favours strong results as a whole.

System: M. mycetomatis strain mm55
Conditions: primary screen, metabolic activity vs growth control, 96 h, 2 µM, inhibitor

| Compound | % viability [%] | % viability (Madurella mycetomatis metabolic activity at 2µM (%)) [%] |
| --- | --- | --- |
| Cc1nc2cc(-n3ncc(C(=O)c4cc5ccccc5[nH]4)c3N)ccc2[nH]1 [ONC0004455, ch5183284 debio1347] | 110.2 |  |
| Nc1nc2c(ncn2[C@@H]2O[C@H](CO)[C@@H](O)[C@H]2O)c(=S)[nH]1 [ONC0004689, thioguanosine] | 121.6 |  |
| CC(C)(C)c1cc(/C=C(\C#N)C(N)=S)cc(C(C)(C)C)c1O [ONC0005258, tyrphostin ag 879 ag 879] | 127.6 |  |
| Cc1cc(NC(=O)C2C(=O)c3ccccc3S(=O)(=O)N2C)no1 (stereo not drawn) [ONC0002885, isoxicam] | 123.7 |  |
| C=CCOC(Cn1ccnc1)c1ccc(Cl)cc1Cl (stereo not drawn) [ONC0005416, enilconazole sulfate] | 2.508 |  |
| COc1cc(-n2c(S)nc3ccccc3c2=O)c(Cl)cc1Cl [ONC0004315, mdivi1] | 127.2 |  |
| CCCCCCCNS(=O)(=O)c1cccc2c(Cl)cccc12 [ONC0003431, sc10] | 68.77 |  |
| CC[C@H](NC(C)C)[C@H](O)c1ccc(O)c2[nH]c(=O)ccc12 (racemic) [ONC0000846, procaterol] | 72.96 |  |
| COC(=O)CC1CC(c2ccc(O)cc2)=NO1 (stereo not drawn) [ONC0001839, iso1] | 78.97 |  |
| CS(=O)(=O)c1ccc(-c2cnc(N)c(C(=O)Nc3ccccc3)n2)cc1 [ONC0004547, ve821] | 76.73 |  |
| CNC[C@H](O)c1cccc(O)c1 [ONC0000459, lphenylephrine hydrochloride] | 72.58 |  |
| Clc1ccc(COC(Cn2ccnc2)c2ccc(Cl)cc2Cl)cc1 (stereo not drawn) [ONC0000666, econazole nitrate] | 102.4 |  |
| N=C(N)c1ccc(OCCCCCOc2ccc(C(=N)N)cc2)cc1 [ONC0003359, pentamidine isethionate] | 71.33 |  |
| OC(Cn1cncn1)(Cn1cncn1)c1ccc(F)cc1F [ONC0005572, fluconazole] | 73.77 |  |
| Cc1cc(O)c2c(c1)C(=O)c1cc(O)cc(O)c1C2=O [ONC0004997, emodin] | 57.84 |  |
| Nc1c[n+](N2CCOCC2)no1 [ONC0003799, linsidomine] | 49.48 |  |
| NCCNc1ccc(NCCN)c2c1C(=O)c1ccncc1C2=O.O=C(O)/C=C\C(=O)O.O=C(O)/C=C\C(=O)O [ONC0000916, pixantrone dimaleate] | 85.22 |  |
| C[C@@H](NCCc1ccc(O)cc1)[C@@H](O)c1ccc(O)cc1 (racemic) [ONC0000689, ritodrine hydrochloride] | 122.8 |  |
| CC(=O)Nc1ccccc1 [ONC0000688, acetanilide] | 114.7 |  |

| Compound | % viability [%] | % viability (Madurella mycetomatis metabolic activity at 2µM (%)) [%] |
| --- | --- | --- |
| COC(=O)[C@H](NC(=O)c1cc(-c2ccccc2)nc2ccccc12)c1ccccc1 [ONC0001501, sb218795] | 80.75 |  |
| Cc1cnc(NC(=O)c2cc(Oc3cnc(C(=O)N(C)C)nc3)c3cc(C)oc3c2)cn1 [ONC0005563, pf04937319] | 103.7 |  |
| Cc1cc(C(=CNc2ccc(Cl)cc2)C(=O)Nc2ccc(Cl)cc2)on1 [ONC0000028, ccmi] | 80.11 |  |
| O=C(NCc1cccc(O)c1)Nc1nc(-c2ccncc2)cs1 [ONC0002554, srpin340] |  | 81.94 |
| CO[C@H]1C[C@H](O[C@H]2CC[C@@]3(C)[C@H](CC[C@@H]4[C@@H]3CC[C@]3(C)[C@@H](C5=CC(=O)OC5)[C@@H](OC(C)=O)C[C@]43O)C2)O[C@@H](C)[C@@H]1O [ONC0000896, oleandrin] | 70.17 |  |
| CCOc1cc(C(C)(C)C)ccc1C1=NC(C)(c2ccc(Cl)cc2)C(C)(c2ccc(Cl)cc2)N1C(=O)N1CCN(CCCS(C)(=O)=O)CC1 (stereo not drawn) [ONC0004446, rg7112 ro5045337] | 112.9 |  |
| Cc1c[nH]c(-c2cnc(NCCNc3ccc(C#N)cn3)nc2-c2ccc(Cl)cc2Cl)n1 [ONC0004531, chir99021 ct99021 hcl] | 57.04 |  |
| Nc1ccn([C@@H]2O[C@@](CO)(CCl)[C@@H](O)[C@H]2F)c(=O)n1 [ONC0000939, als8112] | 44.91 |  |
| CC(C)S(=O)(=O)NC[C@H](C)c1ccc(-c2ccc(CCNS(C)(=O)=O)cc2)cc1 [ONC0000792, mibampator] | 65.07 |  |
| CCNCCS(=O)(=O)NC[C@@]1(c2ccccc2)SC(NC(=O)C(C)(C)C)=NN1C(=O)C(C)(C)C [ONC0000804, litronesib] | 77.28 |  |
| C/C=C1\NC(=O)[C@H]2CSSCC/C=C/[C@H](CC(=O)N[C@H](C(C)C)C(=O)N2)OC(=O)[C@H](C(C)C)NC1=O [ONC0000722, romidepsin] | 49.6 |  |
| Cc1cc(C(=O)Nc2nc3cccc(Cl)c3n2[C@@H]2CCCCN(C(=O)/C=C/CN(C)C)C2)ccn1 [ONC0001107, nazartinib] | 39.34 |  |
| Clc1ccc(CSC(Cn2ccnc2)c2ccc(Cl)cc2Cl)cc1 (stereo not drawn) [ONC0000678, sulconazole nitrate] | 120.3 |  |
| Cc1ccc(OC[C@@H](O)[C@H](C)NC(C)C)c2c1CCC2 [ONC0001929, ici118551] | 52.35 |  |
| C/C(=N\NC(=S)N1CCC1)c1ccccn1 [nsc319726] | 6.057 |  |
| COC(=O)[C@H](CCCNC(=N)N)NS(=O)(=O)c1ccc(C)cc1 [ONC0004976, tame] | 63.05 |  |
| CCCCCCCCCCCCCC[C@@H](O)[C@@H](O)[C@@H](N)CO [ONC0003465, phytosphingosine] | 45.49 |  |
| CCCCCC(O)c1cccc(OCc2ccc3ccccc3n2)c1 (stereo not drawn) [ONC0005481, rev5901 l655238] | 92.78 |  |
| C/C=C(\C)C(=O)O[C@H]1[C@H](OC(C)=O)[C@@]2(CO)C(CC1(C)C)C1=CCC3[C@@]4(C)CCC(O[C@@H]5O[C@H](C(=O)O)[C@@H](O[C@@H]6O[C@H](CO)[C@@H](O)[C@H](O)[C@H]6O)[C@H](O)[C@H]5O[C@@H]5O[C@H](CO)[C@@H](O)[C@H](O)[C@H]5O)[C@](C)(CO)C4CC[C@@]3(C)[C@]1(C)C[C@H]2O (stereo partly drawn) [ONC0002310, escin] | 67.54 |  |

| Compound | % viability [%] | % viability (Madurella mycetomatis metabolic activity at 2µM (%)) [%] |
| --- | --- | --- |
| COc1cc2c(Nc3ccc(Br)cc3F)ncnc2cc1OCC1CCN(C)CC1 [ONC0004515, vandetanib zd6474] | 76.73 |  |
| O=C(O)c1ccccc1Nc1cccc(OCc2ccc3ccccc3n2)c1 [ONC0001414, sr2640] | 39.31 |  |
| C[C@@H](c1ncncc1F)[C@](O)(Cn1cncn1)c1ccc(F)cc1F [Voriconazole] | 2.12 |  |
| CC(=O)O[C@]1(C(C)=O)CCC2C3C[C@H](C)C4=CC(=O)CC[C@]4(C)C3CC[C@@]21C (stereo partly drawn) [ONC0000456, medroxyprogesterone acetate] | 83.76 |  |
| NCCCCCCCCCCNS(=O)(=O)c1cccc2c(Cl)cccc12 [ONC0002708, a7] | 47.48 |  |
| CC/C(=C(/CC)c1ccc(O)cc1)c1ccc(O)cc1 [ONC0003197, diethylstilbestrol] | 93.2 |  |
| CN1CCCC1c1cccnc1 (stereo not drawn) [ONC0005499, nicotine bitartrate] | 91 |  |
| COC(=O)Nc1nc2ccc([S+]([O-])c3ccccc3)cc2[nH]1 (stereo not drawn) [ONC0004180, oxfendazole] | 72.44 |  |
| N[C@@H](CC(=O)NO)C(=O)O [ONC0005577, lasparaginenhydroxy] | 46.79 |  |
| C[C@@]1(c2nc3c(C(N)=O)cccc3[nH]2)CCCN1 [ONC0004676, abt888 veliparib] | 121 |  |
| CN1CCOC(c2ccccc2)c2ccccc2C1 (stereo not drawn) [ONC0000697, nefopam] | 116 |  |
| CCOC(=O)c1ccccc1OC(=O)CCCCCCCC(=O)Oc1ccccc1C(=O)OCC [ONC0003554, tu2100] | 98.87 |  |
| CNC(=O)c1ccc2c(c1)S(=O)(=O)c1ccccc1C2=O [ONC0002375, bw616u] | 76.21 |  |
| Cc1sc(C)c2c1CCC=C2c1cnc[nH]1 [ONC0000248, tcg1000] | 71.17 |  |
| Oc1ccc(-c2nc(-c3ccncc3)c(-c3ccc(F)cc3)[nH]2)cc1 [ONC0000026, sb202190] | 54.44 |  |
| FC(F)(F)c1ccc(CNc2ccc(Cc3c[nH]c4ncccc34)cn2)cc1 [ONC0002656, plx647] | 82.24 |  |
| COc1cc2c(c(OC)c1OC)-c1c(cc3c(c1OC)OCO3)C[C@H](C)[C@@H](C)C2 [ONC0005204, schisandrin b] | 87.3 |  |
| CC/C(=C(\c1ccccc1)c1ccc(OCCN(C)C)cc1)c1ccccc1 [ONC0000595, tamoxifen citrate] | 106.5 |  |
| Clc1ccc(C(Cn2ccnc2)OCc2ccc(Sc3ccccc3)cc2)c(Cl)c1 (stereo not drawn) [ONC0004926, fenticonazole nitrate] | 131.8 |  |
